# Source: the supplement of paper PMC10849652
# Targets with a hit are over-represented here; the source holds about 8,800 in all. About 0.5% of all pairs of compound and target were hits. A number with no mark means an inactive call.
# What was measured:
# Experiment in all cases: log2 fold change, soluble protein after heating vs DMSO (PISA); higher = thermal stabilisation; K562 lysate, 10 uM; active = over 0.2 and 3.5 SD of the protein, either way, in both replicates (recomputed)
# [1] = compound: C/C(=N\NC(=O)C1=CC(=CC=C1)S(=O)(=O)N2CCOCC2)/C3=C(C=CC(=C3)Cl)O
# Summary of the method: (§1)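 Values give the log-two fold change in thermal stability against solvent controls, from duplicates. Crude K562 extract at 1 mg/mL protein, made by dounce homogenisation in PBS pH 7.4 with 1 mM MgCl2, was treated with 10 μM compound for 30 min. After 3 min heating across 48°C-58°C, aliquots were pooled, adjusted to 0.5% NP-40 at 4°C and centrifuged at 21,000xg for 90 min. The supernatant was measured by TMTpro 16plex LC-MS/MS with channel sums equalised.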
# [2] = compound: C1=CC2=C(C=CC(=C2)/C=C\3/C(=O)NC(=NCC4=CC=CS4)S3)N=C1
# Summary of the method: as §1
# [3] = compound: C1=CC2=NC=CN=C2C=C1/C=C/3\C(=O)NC(=O)S3
# Summary of the method: as §1
# [4] = compound: C1=CC=C2C(=C1)C3=NNC4=CC=CC(=C43)C2=O
# Summary of the method: as §1
# [5] = compound: C1CCN(C1)C(=O)NC2=CC=CC(=C2)NC3=NC=C(C(=N3)NCCC4=CN=CN4)Br
# Summary of the method: as §1
# [6] = compound: C1CN(CCC1(CC2=CC=C(C=C2)Cl)N)C3=NC=NC4=C3C=CN4
# Summary of the method: as §1
# erlotinib = compound: C#Cc1cccc(Nc2ncnc3cc(OCCOC)c(OCCOC)cc23)c1 [erlotinib]
# Summary of the method: as §1
# [7] = compound: C1=CC(=CC=C1C2=NC3=C(N2)C=C(C=C3)C(=O)N)OC4=CC=C(C=C4)Cl
# Summary of the method: as §1
# [8] = compound: C1=CC=C(C=C1)C2=NC(=C(N2)C3=CC=NC=C3)C4=CC(=C(C=C4)Cl)O
# Summary of the method: as §1
# IRAK-1-4 Inhibitor I = compound: C1COCCN1CCN2C3=CC=CC=C3N=C2NC(=O)C4=CC(=CC=C4)[N+](=O)[O-] [IRAK-1-4 Inhibitor I]
# Summary of the method: as §1
# Sequence of UniProt Q9NXR5 (Q9NXR5 whole entry, looked up): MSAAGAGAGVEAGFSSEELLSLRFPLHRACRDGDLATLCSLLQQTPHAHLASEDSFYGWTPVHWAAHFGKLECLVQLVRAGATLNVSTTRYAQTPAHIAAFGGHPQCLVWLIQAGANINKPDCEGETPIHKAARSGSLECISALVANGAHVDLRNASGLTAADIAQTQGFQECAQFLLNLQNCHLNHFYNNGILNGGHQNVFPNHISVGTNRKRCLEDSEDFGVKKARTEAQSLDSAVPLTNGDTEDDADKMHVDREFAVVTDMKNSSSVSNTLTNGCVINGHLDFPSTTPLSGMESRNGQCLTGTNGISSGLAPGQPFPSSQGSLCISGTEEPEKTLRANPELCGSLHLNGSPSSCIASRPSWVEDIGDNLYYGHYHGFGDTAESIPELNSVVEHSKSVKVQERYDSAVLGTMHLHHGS
# Sequence of UniProt Q9BTT0 (Q9BTT0 whole entry, looked up): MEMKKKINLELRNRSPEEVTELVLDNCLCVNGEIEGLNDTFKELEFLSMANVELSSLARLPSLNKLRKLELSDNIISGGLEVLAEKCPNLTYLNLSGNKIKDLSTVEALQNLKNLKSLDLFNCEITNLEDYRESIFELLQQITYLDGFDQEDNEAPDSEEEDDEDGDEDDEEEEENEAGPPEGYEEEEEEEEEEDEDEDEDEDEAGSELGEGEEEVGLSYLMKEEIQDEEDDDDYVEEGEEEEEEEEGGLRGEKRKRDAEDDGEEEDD
# Sequence of UniProt Q9H1I8 (Q9H1I8 whole entry, looked up): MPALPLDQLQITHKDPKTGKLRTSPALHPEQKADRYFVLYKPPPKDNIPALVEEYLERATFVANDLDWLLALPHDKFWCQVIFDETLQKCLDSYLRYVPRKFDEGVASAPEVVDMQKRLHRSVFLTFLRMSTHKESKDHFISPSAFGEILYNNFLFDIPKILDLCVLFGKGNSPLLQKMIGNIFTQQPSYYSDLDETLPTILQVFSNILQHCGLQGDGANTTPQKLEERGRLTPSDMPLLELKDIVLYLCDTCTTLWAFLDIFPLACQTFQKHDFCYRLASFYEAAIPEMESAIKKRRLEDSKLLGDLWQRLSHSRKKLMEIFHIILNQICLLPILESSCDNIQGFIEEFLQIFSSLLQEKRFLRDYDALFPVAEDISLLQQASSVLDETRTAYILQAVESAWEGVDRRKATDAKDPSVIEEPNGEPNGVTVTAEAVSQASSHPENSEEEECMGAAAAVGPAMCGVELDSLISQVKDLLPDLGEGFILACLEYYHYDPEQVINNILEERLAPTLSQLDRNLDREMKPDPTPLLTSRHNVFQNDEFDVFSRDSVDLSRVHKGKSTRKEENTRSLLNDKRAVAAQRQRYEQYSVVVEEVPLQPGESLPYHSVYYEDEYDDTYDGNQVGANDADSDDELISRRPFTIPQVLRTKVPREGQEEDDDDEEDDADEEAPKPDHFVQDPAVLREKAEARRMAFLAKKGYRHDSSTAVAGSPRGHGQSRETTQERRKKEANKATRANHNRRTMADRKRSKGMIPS
# Sequence of UniProt O14617 (O14617 whole entry, looked up): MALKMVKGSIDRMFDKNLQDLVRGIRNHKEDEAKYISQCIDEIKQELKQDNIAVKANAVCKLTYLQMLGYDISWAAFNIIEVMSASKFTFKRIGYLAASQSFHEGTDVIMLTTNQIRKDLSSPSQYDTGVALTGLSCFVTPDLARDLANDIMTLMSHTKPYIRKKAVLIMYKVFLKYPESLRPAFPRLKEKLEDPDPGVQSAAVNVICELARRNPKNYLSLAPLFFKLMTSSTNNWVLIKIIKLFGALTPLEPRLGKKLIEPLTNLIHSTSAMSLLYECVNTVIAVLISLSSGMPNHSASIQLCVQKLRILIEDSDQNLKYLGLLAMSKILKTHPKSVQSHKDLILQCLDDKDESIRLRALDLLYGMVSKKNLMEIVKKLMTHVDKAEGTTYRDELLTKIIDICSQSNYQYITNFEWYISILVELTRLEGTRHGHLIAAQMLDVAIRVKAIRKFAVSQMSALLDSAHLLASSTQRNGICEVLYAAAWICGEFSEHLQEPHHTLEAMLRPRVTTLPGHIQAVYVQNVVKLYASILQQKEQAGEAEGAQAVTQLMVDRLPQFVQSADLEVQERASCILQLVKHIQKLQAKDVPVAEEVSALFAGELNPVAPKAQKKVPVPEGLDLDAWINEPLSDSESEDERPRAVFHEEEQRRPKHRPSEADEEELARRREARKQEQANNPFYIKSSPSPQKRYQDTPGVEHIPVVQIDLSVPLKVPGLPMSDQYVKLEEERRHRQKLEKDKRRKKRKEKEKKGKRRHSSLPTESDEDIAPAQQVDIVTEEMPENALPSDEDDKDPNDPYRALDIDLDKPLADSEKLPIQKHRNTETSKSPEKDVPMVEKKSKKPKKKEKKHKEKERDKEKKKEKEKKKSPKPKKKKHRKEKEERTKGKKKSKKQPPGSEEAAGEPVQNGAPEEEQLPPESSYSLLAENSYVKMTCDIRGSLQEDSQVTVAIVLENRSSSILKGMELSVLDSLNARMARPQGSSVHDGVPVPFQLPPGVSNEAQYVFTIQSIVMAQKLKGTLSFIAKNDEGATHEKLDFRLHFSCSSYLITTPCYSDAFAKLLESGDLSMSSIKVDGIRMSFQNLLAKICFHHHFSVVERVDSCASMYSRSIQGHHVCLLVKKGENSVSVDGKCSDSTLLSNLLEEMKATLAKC
# Sequence of UniProt Q8IZP0 (Q8IZP0 whole entry, looked up): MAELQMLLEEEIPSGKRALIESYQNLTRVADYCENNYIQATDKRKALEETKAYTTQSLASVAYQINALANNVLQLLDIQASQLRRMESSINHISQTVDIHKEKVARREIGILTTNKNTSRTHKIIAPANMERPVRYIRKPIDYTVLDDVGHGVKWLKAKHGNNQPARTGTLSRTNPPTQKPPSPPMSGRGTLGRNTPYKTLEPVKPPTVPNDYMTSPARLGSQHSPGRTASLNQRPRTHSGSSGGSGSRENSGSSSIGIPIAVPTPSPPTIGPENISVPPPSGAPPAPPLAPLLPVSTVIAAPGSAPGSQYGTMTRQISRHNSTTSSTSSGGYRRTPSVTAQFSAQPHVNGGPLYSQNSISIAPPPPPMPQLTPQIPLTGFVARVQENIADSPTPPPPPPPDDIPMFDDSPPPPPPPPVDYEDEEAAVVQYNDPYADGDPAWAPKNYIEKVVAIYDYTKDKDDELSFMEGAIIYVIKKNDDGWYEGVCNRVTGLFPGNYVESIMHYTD
# Sequence of UniProt P14621 (P14621 whole entry, looked up): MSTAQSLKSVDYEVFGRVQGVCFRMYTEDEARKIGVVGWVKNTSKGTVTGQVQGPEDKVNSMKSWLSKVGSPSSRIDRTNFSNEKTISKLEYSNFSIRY
# Sequence of UniProt Q9BXX3 (Q9BXX3 whole entry, looked up): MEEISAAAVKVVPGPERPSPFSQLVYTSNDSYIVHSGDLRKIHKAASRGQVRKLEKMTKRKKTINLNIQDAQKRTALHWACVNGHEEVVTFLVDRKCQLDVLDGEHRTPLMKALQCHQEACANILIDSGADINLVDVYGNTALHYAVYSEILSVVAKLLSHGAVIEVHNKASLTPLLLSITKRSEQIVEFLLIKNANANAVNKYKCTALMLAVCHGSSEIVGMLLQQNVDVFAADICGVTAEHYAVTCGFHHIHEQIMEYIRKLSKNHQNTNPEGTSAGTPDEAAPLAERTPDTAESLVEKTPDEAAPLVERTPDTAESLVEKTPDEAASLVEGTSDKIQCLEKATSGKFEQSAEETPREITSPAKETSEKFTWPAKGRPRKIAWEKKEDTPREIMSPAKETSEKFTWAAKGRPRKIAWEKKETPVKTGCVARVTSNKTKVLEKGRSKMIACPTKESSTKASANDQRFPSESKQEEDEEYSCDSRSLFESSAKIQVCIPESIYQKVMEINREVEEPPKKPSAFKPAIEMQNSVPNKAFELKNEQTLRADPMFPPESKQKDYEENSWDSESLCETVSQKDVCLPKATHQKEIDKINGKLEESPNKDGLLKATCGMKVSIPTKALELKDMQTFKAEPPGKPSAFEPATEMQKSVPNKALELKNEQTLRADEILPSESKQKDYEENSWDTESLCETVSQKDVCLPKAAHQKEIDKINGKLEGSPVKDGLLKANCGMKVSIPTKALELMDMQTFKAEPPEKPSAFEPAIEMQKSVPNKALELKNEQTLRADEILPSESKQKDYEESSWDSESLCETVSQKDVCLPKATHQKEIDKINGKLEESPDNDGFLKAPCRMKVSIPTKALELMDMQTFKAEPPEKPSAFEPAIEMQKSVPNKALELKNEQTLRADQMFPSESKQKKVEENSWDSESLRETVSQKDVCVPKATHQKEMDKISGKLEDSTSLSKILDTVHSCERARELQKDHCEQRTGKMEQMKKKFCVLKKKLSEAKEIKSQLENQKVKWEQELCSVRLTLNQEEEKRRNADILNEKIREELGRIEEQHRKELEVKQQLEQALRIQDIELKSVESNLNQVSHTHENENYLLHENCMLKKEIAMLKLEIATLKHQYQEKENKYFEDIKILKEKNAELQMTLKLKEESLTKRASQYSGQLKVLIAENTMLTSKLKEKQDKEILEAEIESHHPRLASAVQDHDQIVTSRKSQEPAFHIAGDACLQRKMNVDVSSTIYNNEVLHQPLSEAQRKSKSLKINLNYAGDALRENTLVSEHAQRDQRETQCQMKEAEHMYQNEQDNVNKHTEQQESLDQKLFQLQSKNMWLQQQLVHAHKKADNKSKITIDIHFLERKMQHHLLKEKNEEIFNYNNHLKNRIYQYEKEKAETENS
# Sequence of UniProt Q9Y303 (Q9Y303 whole entry, looked up): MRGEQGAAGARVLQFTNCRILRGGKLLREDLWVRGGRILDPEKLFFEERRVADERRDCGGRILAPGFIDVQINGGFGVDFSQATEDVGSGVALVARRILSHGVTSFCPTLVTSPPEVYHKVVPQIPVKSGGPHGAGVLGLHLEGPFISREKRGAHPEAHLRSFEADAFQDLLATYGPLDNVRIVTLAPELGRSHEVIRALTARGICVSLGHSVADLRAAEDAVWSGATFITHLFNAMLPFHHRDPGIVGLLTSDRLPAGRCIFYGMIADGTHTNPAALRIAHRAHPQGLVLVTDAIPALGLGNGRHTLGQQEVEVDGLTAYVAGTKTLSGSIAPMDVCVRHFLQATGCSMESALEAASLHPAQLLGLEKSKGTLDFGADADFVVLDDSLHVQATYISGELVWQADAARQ
Target,log2 fold change [1],log2 fold change [2],log2 fold change [3],log2 fold change [4],log2 fold change [5],log2 fold change [6],log2 fold change (erlotinib),log2 fold change [7],log2 fold change [8],log2 fold change (IRAK-1-4 Inhibitor I)
ABHD13 (UniProt Q7L211),0.015,0.021,0.011,-0.071,0.176,0.04,,,,
ABRACL (UniProt Q9P1F3),,,0.103,,,,-0.013,0.056,,
ANXA1 (UniProt P04083),0.013,0.014,-0.009,-0.021,0.003,0.016,-0.012,0.015,-0.008,-0.013
ANP32E isoform 3 (UniProt Q9BTT0),-0.079,-0.002,-0.011,0.012,0.075,-0.01,,,,
ASCC2 (UniProt Q9H1I8),-0.106,0.083,0.029,-0.048,-0.054,0.037,0.04,-0.077,-0.016,-0.042
ANKRD30A (UniProt Q9BXX3),,,0.035,,0.415,0.144,,,-0.06,-0.176
ANXA2 (UniProt H0YL33),,,-0.108,,,,-0.153,0.088,-0.027,-0.031
ALKBH1 (UniProt Q13686),-0.042,0.052,,-0.022,0.211,0.041,0.033,-0.02,0.024,-0.11
ABI1 isoform 6 (UniProt Q8IZP0),,,,,-0.167,0.213,,,,
ARL13B (UniProt Q3SXY8),0.06,-0.039,0.118,0.094,,,0.043,-0.195,-0.033,0.038
ANKRD44 isoform 2 (UniProt Q8N8A2),-0.035,-0.083,-0.016,-0.257,-0.059,-0.032,-0.034,0.002,,
ARHGEF2 (UniProt V9GYF0),-0.056,-0.125,,0.078,-0.009,-0.058,,,0.012,0.062
AMDHD2 (UniProt Q9Y303),-0.527 (active),0.212,,-0.391,,,,,,
ABI1 isoform 9 (UniProt Q8IZP0),-0.003,0.01,-0.007,-0.014,0.006,0.004,-0.014,0.025,0.009,-0.021
ANKRD30B (UniProt Q9BXX2),0.106,-0.115,0.005,-0.047,-0.006,0.124,0.077,-0.053,-0.032,0.095
ACACA isoform 4 (UniProt Q13085),0.039,-0.012,0.011,-0.047,0.003,0.024,0.024,-0.029,0.019,0.005
ACYP2 (UniProt P14621),0.256,-0.176,0.002,-0.185,,,-0.057,0.007,-0.049,-0.011
ACLY isoform 2 (UniProt P53396),-0.122,0.002,-0.018,-0.034,-0.027,-0.029,,,0.012,-0.053
AP3D1 isoform 5 (UniProt O14617),-0.004,0.011,0.001,-0.015,-0.015,-0.001,-0.013,-0.006,-0.007,-0.003
ACTG1 (UniProt K7EM38),,,,,-0.162,-0.155,,,,
"ADK, A0A5F9ZH76",,,0,,,,,,,
ANKRD10 (UniProt Q9NXR5),0.045,0.009,0.055,-0.066,,,0.023,-0.041,0.012,-0.059
